Compound activity from PubChem.
Compounds with a hit are over-represented: about 12% of the library has one in this group of screens.
BAZ2B block: qHTS Assay for Inhibitors of BAZ2B; Potency, µM (titrated, usually from 114 µM), actives largely listed as inhibitors; AlphaScreen BAZ2B-H3K14Ac peptide displacement; hit rate 4.4% among 360,000; AID 504333, 2011; Bromodomain adjacent to zinc finger domain protein 2B (Homo sapiens), Q9UIF8; also: nearly all actives have a fitted effect of over 60% in size
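Compounds, titrated to a top concentration of 110 uM, were incubated 30 min at room temperature with preformed BAZ2B/acetyl-K14 H3 peptide complex (50 nM each). Proximity signal was measured by AlphaScreen after 20 min with beads.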
JMJD2A Tudor: qHTS Assay for Inhibitors of JMJD2A-Tudor Domain | AID 504339, 2011 | hit rate 4.4% among 390,000 | Lysine-specific demethylase 4A (Homo sapiens), O75164 | Potency, µM (series often up to 114 µM), hits mostly inhibitors | AlphaScreen JMJD2A-Tudor / H3K4me3 peptide binding; also: nearly all actives have a fitted effect of over 50% in size
PI5P4K alpha inh: qHTS for Inhibitors of phosphatidylinositol 5-phosphate 4-kinase (PI5P4K); Phosphatidylinositol 5-phosphate 4-kinase type-2 alpha (Homo sapiens), P48426; PI5P4Kalpha enzyme, ADP-Glo luminescence, 60 min; stronger effect = lower value; max response, %; hit rate 1.2% among 330,000; active = max response of -50% or lower; inconclusive = between -30% and -50%; inactive = -30% or higher; also: value at the top dose of about 77 µM
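ADP-Glo luminescence end-point after a 60 min room-temperature kinase reaction. PI5P4Kalpha and substrate in HEPES pH 7.4 buffer with EGTA, 0.1% CHAPS and 5% DMSO; ATP at 5 microM final.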
HP1b binding inh: HTS for Inhibitors of HP1-beta Chromodomain Interactions with Methylated Histone Tails | Chromobox protein homolog 1 (Homo sapiens), P83916 | AlphaScreen HP1-beta / biotin-H3K9me3 peptide binding | Potency, µM (series often up to 114 µM), most hits filed as inhibitors | hit rate 0.56% among 390,000; also: nearly all actives have a fitted effect of over 70% in size
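AlphaScreen: HP1-beta (50 nM) preformed 30 min with biotin-H3(1-18)K9me3 peptide (50 nM) in PBS pH 7.4, 0.01% Tween-20. Compound added for 30 min at RT, then streptavidin donor/nickel chelate acceptor beads (10 ug/mL) for 30 min.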
PLK1 PBD block: qHTS for Inhibitors of PLK1-PDB (polo-like kinase 1 - polo-box domain): Primary Screen. Serine/threonine-protein kinase PLK1 (Homo sapiens), P53350. Plk1 PBD binding of FITC phosphopeptide, fluorescence polarization. Potency, µM, actives largely listed as inhibitors. hit rate 2.8% among 360,000; also: series mostly up to about 57 µM; nearly all actives have a fitted effect of over 65% in size
G9a inh: qHTS Assay for Inhibitors of Histone Lysine Methyltransferase G9a; Histone-lysine N-methyltransferase EHMT2 (Homo sapiens), Q96KQ7; G9a H3K9 monomethylation, AlphaScreen, 2 h; Potency, µM (doses to about 102 µM), actives largely listed as inhibitors; hit rate 8.8% among 350,000; AID 504332, 2011; also: nearly all actives have a fitted effect of over 75% in size
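Compounds were preincubated with 20 nM G9a for 15 min, after which biotinylated H3K9 peptide (500 nM) and SAM (20 uM) started a 2 h room-temperature reaction. Monomethylated product was quantified by antibody-based AlphaScreen chemiluminescence.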
Hits are given with their value; . = inactive; ? = inconclusive; / = no result given; [ ] = remark or other dose. Unless noted, calls follow the shape of the dose curve; as a rule, active = well fitted curve in the direction sought with a large enough effect; inconclusive = small, poorly fitted or top-dose-only effect, or another doubt; inactive = no such curve, though single readings can be large; an effect the other way counts as inactive or inconclusive.

SMILES	BAZ2B block	JMJD2A Tudor	PI5P4K alpha inh	HP1b binding inh	PLK1 PBD block	G9a inh
C[C@@H]1COc2cccc(N3CCC[C@H]3CO)c2S(=O)(=O)N1	/	/	.	/	.	/
O=C1c2ccccc2NC(c2cccc([N+](=O)[O-])c2)N1CCc1ccccc1 (stereo not drawn)	?	?	.	.	.	45µM
CCOC(=O)CN1C(=O)CC(c2ccc([N+](=O)[O-])cc2)C1=O (stereo not drawn)	.	.	.	.	.	45µM
O=C(CN1C(=O)c2ccccc2S1(=O)=O)Nc1ncc([N+](=O)[O-])s1	?	3.5µM	?	.	19µM	?
CCc1cc(C(=O)Nc2nc(-c3ccccn3)cs2)sc1C	71µM	?	?	.	?	.[12.7 µM]
COc1cccc(Oc2cn[nH]c2-c2ccc(OCC(=O)NN)cc2O)c1	.	?	.	.	38µM	.
C#CCOCCOCCOCCNc1nc(N2CCN(C(=O)CCCCCCCCCCNC(=O)[C@H](CCCCN)n3cc(CCO)nn3)CC2)nc(N2CCN(C(=O)CCCCCCCCCCNC(=O)[C@H](CCCCN)n3cc(CCCC(=O)O)nn3)CC2)n1	.	.	?	.	.	.[2.33 µM]
CCCc1nc2c(C)cc(C)cc2c(N)c1CC	.	4.47µM	/	.	.	?
COc1ccc(OC)c(C(=O)NC(CC(N)=O)c2ccc(N3CCCCCC3)c([N+](=O)[O-])c2)c1 (stereo not drawn)	50.1µM	?	.	.	.	?
CCOc1ccc(NC(=O)N(Cc2cn(CC)c3ccccc23)C2CCCCCC2)cc1	/	?	/	.	/	?
CC(=O)NC1C(=O)N(CCN2CCOCC2)c2ccc(C)cc21 (stereo not drawn)	5µM	7.1µM	.	?	.	20µM
O=C(Nc1cccc(C(=O)N2CCOCC2)c1)c1ncn[nH]1	20µM	28.2µM	/	.	.	.
O=C(NCC1CCCO1)/C(=C\c1ccccc1)NC(=O)c1ccccc1 (stereo not drawn)	.	.	.	.	.	/
CCc1c(C)nc(SCC(=O)N2CCCCC2CC)[nH]c1=O (stereo not drawn)	.	.[11.4 µM]	.	.	24µM	/
CCN1CCN(c2ccc(S(=O)(=O)N3CCOCC3)cc2NC(=O)/C=C/c2cccc(OC)c2OC)CC1	.	.	.	.	.	28.2µM
Cc1ccsc1C=Nc1ccc(O)cc1	40µM	79µM	-51	?	?	13µM
O=C(NCc1ccc(Cl)cc1)c1cnc(N2CCCCC2)c2ccccc12	.	.	/	.	/	.
CCN(CC)CCC(=O)Nc1cccc2c1C(=O)c1ccccc1C2=O	?	?	.	.	.	39.8µM
COc1ccc(C(c2nnnn2CCc2ccccc2)N2CCN(C3CCCC3)CC2)cc1 (stereo not drawn)	.	.	.	.	.	79.4µM
CCCCN(C)C(=O)c1nc2ccccn2c1CN1CCC[C@H]1C(=O)OC	.	39.8µM	?	.	?	.
NNc1nc(-c2ccccc2)cc(-c2ccccc2)n1	?	.	.	.	.	.
COc1ccc(NC(=O)c2c(NCc3cccs3)sc3c2CCCC3)c(OC)c1	?	?	/	.	/	?
CC(=O)Nc1ccc(S(=O)(=O)Nc2nc3ccc([N+](=O)[O-])cc3s2)cc1	.	.[11.4 µM]	.	.	.	45µM
CCCCCOc1ccc(Br)cc1/C(C)=N/NC1=NCCN1	.	.[11.4 µM]	.	.	.	8.91µM
c1cc(CN2CCCCC2)cc(OCCCNc2nc3ccccc3s2)c1	/	?	.	.	.	.[12.7 µM]
SMILES	BAZ2B block	JMJD2A Tudor	PI5P4K alpha inh	HP1b binding inh	PLK1 PBD block	G9a inh
CCN(C(=O)COC(=O)/C=C/c1ccc(C)o1)c1c(N)n(Cc2ccccc2)c(=O)[nH]c1=O	.	79µM	.	?	.	11µM
O=C(NC1CCCCC1)/C(=N\O)c1ccccn1	.	?	/	.	.	50µM
CC(=O)C1=C(O)C(=O)N(c2ccc(Br)cn2)C1c1ccccc1F (stereo not drawn)	.	.	.	.	.	?
CCOC(=O)C1=C(C)N(C[C@@H]2CC[C@@H](Cc3ccc(-c4ccccc4)cc3)O2)C(=O)NC1C1CC1 (stereo partly drawn)	/	.	.	.	.	/
Cc1nn(CC(=O)Nc2ccc3c(c2)nc2n3CCN(C3CCCCC3)C2)c(=O)c2ccccc12	.	.	.	.	.	/
Cc1ccc(OCCOCCNC(C)C)c(Br)c1	56.2µM	10µM	.	?	.	/
CCc1ccc(S(=O)(=O)c2c[nH]c3cc(OC)c(OC)cc3c2=O)cc1	.	.	/	.	/	.
CSc1nc(Oc2ccc(F)cc2F)cc(C(F)(F)F)n1	.	.	.	.	.	/
CCOc1ccc(NCc2nc3ccccc3n2CCOc2ccc(C)cc2)cc1	12.6µM	11.2µM	/	?	/	14.1µM
CC(=O)Nc1sc(N/N=C\c2ccccc2)nc1-c1cccs1	?	20µM	.	50µM	?	11µM
O=S(=O)(NCC(c1ccco1)N1CCN(c2ccccc2)CC1)c1ccccc1 (stereo not drawn)	.	.	/	.	/	.
O=C(Nc1ccc(Br)cn1)c1cccc(-c2cc3ccccc3oc2=O)c1	?	.	?	.	.	25µM
Cc1cc(C)nc(N2CCN(S(=O)(=O)c3ccc(F)cc3)CC2)n1	.	.	.	.	.	/
Nc1c(C(=O)O)sc2nc3c(cc12)CCCC3	.	.	.	.	.	22µM
Cc1cccc(C)c1C(OCCN(C)C)C1CCCCC1 (stereo not drawn)	?	14µM	.	?	.	10µM
COc1ccc(CCNCc2ccc(OCc3ccccc3)cc2)cc1	.	.	.	.	.	.
Cc1ccc(CN(Cc2cc3cc4c(cc3[nH]c2=O)OCCO4)Cc2nnnn2Cc2ccco2)cc1	.	.	/	.	.	13µM
CN(C)c1ccc(CN(C(=O)/C=C/c2ccccc2Cl)C2CCS(=O)(=O)C2)cc1 (stereo not drawn)	25.1µM	44.7µM	.	.	.	.
COc1ccc(Br)cc1CN1CCN(C(=O)c2ccco2)CC1	28.2µM	7.08µM	.	31.6µM	.	10µM
CC(C)(C)C1CCC(=NNC(=O)CN(c2ccccc2)S(C)(=O)=O)CC1 (stereo not drawn)	.	.	.	.	.	?
CCCN(c1ccc(C(C)C)cc1)S(=O)(=O)c1ccc2c(c1)CCN2C(=O)CC	.	.	/	.	/	.
O=c1[nH]cc(Cc2ccccc2)c(=O)[nH]1	/	/	.	/	.	/
O=C(CCN1CCOCC1)c1ccc2c(c1)OCCO2	.	.	.	.	?	8.9µM
C#CCOCCOCCOCCNc1nc(N2CCOCC2)nc(N2CCN(C(=O)[C@H](Cc3cc4ccccc4[nH]3)n3cc([C@@H](N)C(C)CC)nn3)CC2)n1 (stereo partly drawn)	?	?	.	.	.	?
Cc1ccc(C(=O)Nc2ccc(N3CCN(C)CC3)cc2)cc1C	.	.	.	.	.	71µM
CCOC(=O)c1cc(S(=O)(=O)N2CCN(c3cccc(OC)c3)CC2)[nH]n1	?	.	/	.	/	?
CCOCC(=O)Nc1cc(S(=O)(=O)N2CCOCC2)ccc1N1CCCCC1	?	89µM	?	?	4.7µM	7.1µM
CCCCCOc1ccc(/C=C/C(=O)Nc2sc(C)c(C)c2C(=O)OCC)cc1OC	.	.	/	.	/	?
